Test results: PubChem BioAssay (NCI)
Compounds without any hit were thinned out: in the full panel of roughly 83,000, 20% have a hit.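 Negative percent growth values reflect cell death: -40 means 40% of the cells present at the start died, and -100 means all died.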 Values without a mark were called inactive. Active and inactive are the calls of the source. The calls were made as follows: active = growth percent below 10; inactive = the rest.

How the values were obtained:
Assay in all cases: NCI-60 one-dose screen, 48 h (100 = growth as untreated, 0 = no growth, -100 = all killed)
Conditions in all cases: 10 µM unless noted
SK-MEL-2 melanoma = test system: SK-MEL-2 melanoma
EKVX NSCLC = test system: EKVX NSCLC
SN12C renal = test system: SN12C renal
UO-31 renal = test system: UO-31 renal
TK-10 renal = test system: TK-10 renal
ACHN renal = test system: ACHN renal
CAKI-1 renal = test system: CAKI-1 renal
A498 renal = test system: A498 renal
CCRF-CEM leukemia = test system: CCRF-CEM leukemia
MOLT-4 leukemia = test system: MOLT-4 leukemia

Row | Structure (SMILES) | growth (SK-MEL-2 melanoma) | growth (EKVX NSCLC) | growth (SN12C renal) | growth (UO-31 renal) | growth (TK-10 renal) | growth (ACHN renal) | growth (CAKI-1 renal) | growth (A498 renal) | growth (CCRF-CEM leukemia) | growth (MOLT-4 leukemia)
1 | Oc1c(C(c2ccc(F)cc2)N2CCCCC2)ccc2cncnc12 (stereo not drawn) | -16.6% (active) | 16.9% | 10% | 11% | 9.03% (active) | 10.9% | 19% | -8.07% (active) | 18.5% | 13.1%
2 | CC(=O)c1cccc(Nc2ncnc3ccc(NC(=O)c4ccco4)cc23)c1 | 98.1% | 84.8% | 87.4% | 64.8% | 99.6% | 87.1% |  | 82.4% | 96.5% | 
3 | C=CCn1c(SCC(=O)Nc2ccc(C(=O)/C=C/c3ccccc3)cc2)nnc1-c1ccc(OC)c(OC)c1 | 85.2% | 80.7% | 74.7% | 55.7% | 87.6% | 86.8% |  | 75% | 83.7% | 58.2%
4 | Cn1c(=O)c2c3c(oc2c2ccccc21)C(=O)c1ccccc1C3=O | 92.6% | 70.7% | 81.8% | 54.8% | 94.5% | 75.5% |  | 93.3% | 19.1% | 2.39% (active)
5 | CN(C)c1ccc(/C=C(\C#N)c2nc3ccccc3n2C)cc1 | 46.6% | 28.3% | 54% | 46.2% | 37.7% | 55.3% | 13.7% |  | 31.2% | 29.5%
6 | CC(C)(C)NC(=O)C(OC(=O)C1CCc2cc(F)ccc2O1)c1ccccc1Cl (stereo not drawn) | 102% | 96% | 101% | 72.4% | 99% | 99% |  | 90.7% | 92.5% | 
7 | COc1ccc(/C=C/C(=O)c2ccc(NC(=O)CSc3nnc(-c4ccc(OC)cc4)n3-c3ccccc3)cc2)cc1 | 95.5% | 95.5% | 96.5% | 79.3% | 109% | 106% |  | 109% | 95% | 88%
8 | Nc1nc(N)c2cc(Sc3ccc(Cl)cc3)ccc2n1 | 50.7% | 33.6% | 29.7% | 21.6% | 43% | 23% | 13.5% | 63.6% | 41.5% | 25.8%
9 | COC(=O)c1cc(Cl)cc([N+](=O)[O-])c1O | 135% | 88.8% | 108% | 87.1% | 118% | 106% | 92.6% | 89.5% | 25.6% | 61.6%
10 | O=C1C2=C(C(=O)c3c(O)ccc(O)c31)N(c1ccc(N3CCOCC3)nc1)Cc1ccccc1O2 | -42.1% (active) | -9.79% (active) | -85.2% (active) | -100% (active) | -98.7% (active) | -100% (active) |  | -50.1% (active) | -10.1% (active) | -24.4% (active)
11 | COc1ccc(-n2nc(C(=O)NCC(=O)Nc3nc4cc(OC)ccc4s3)c3ccccc3c2=O)cc1 | -19.9% (active) | 30.4% | 41.7% | -0.0591% (active) | -41.9% (active) | -1.26% (active) | -27.5% (active) | -2.05% (active) | 92.7% | 58.5%
12 | CCCCCNCCCCCNc1cc(OC)cc2cccnc12 | 99% | 101% | 92.7% | 46% | 78.7% | 94.3% |  | 75% | 95.2% | 
13 | CCCCCCCCCCCCCCCC1=NCC[N+]1(CCO)CCO | 85.2% | 72.3% | 67% | 42.1% | 66.6% | 67.1% | 79.5% | 86.8% |  | 43%
14 | C=CCn1c(SCC(=O)Nc2ccc(/C(C)=N\O)cc2)nnc1-c1cc(-c2ccc(Cl)cc2)nc2ccccc12 | 28.5% | 32% | 33.7% | -12.5% (active) | 31.8% | 20.2% |  | 21.9% | 11.1% | -25.3% (active)
15 | O=C(NO)c1ccc(NCc2csc3ccccc23)cc1 | 84.1% | 69.7% | 59.4% | 39.5% | 59.1% | 69.6% |  | 57.1% | 44.7% | 43.1%
16 | O=C(Nc1cnc(C(F)(F)F)cn1)c1cc(Cl)ccc1O | -27.6% (active) | 7.75% (active) | 5.36% (active) | -5.6% (active) | 1.77% (active) | 3.85% (active) |  | -53.5% (active) | 14.9% | 1.24% (active)
17 | COc1cc(-c2n/c(=C\c3c(O)[nH]c4cc(Cl)ccc34)cc3c2=Nc2ccccc2-3)cc(OC)c1OC | 72.9% | 64.1% | 78.4% | 74.9% | 63% | 59.6% | 69.1% | 94.5% |  | 70.6%
18 | NC(N)=N/N=C\c1ccc(OCc2ccccc2)cc1 | 86.6% | 88.6% | 79.5% | 64.6% | 73.4% | 75.7% |  |  | 72.3% | 73.8%
19 | COc1ccc(-c2nn(-c3cccc(Cl)c3)cc2/C=C2\C(=N)N(c3ccccc3)N=C2N)cc1 | 69.5% | 48.8% | 45.9% | 6.27% (active) | 80.7% |  | -27.6% (active) | 75.3% | 12.3% | 6.35% (active)
20 | CSCCC1NC(=O)C(C(C)=Nc2ccccc2)=C1O (stereo not drawn) | 129% | 101% | 101% | 93.4% |  | 113% | 89.3% | 102% | 106% | 119%
21 | COc1cc2nccc(Oc3ccc(NC(=O)C4(C(=O)Nc5ccc(F)cc5)CC4)cc3)c2cc1Oc1ccc(N)cn1 | 54.3% | 15.9% | 14.8% | 19.8% |  | 18.6% | 43.5% | -20.9% (active) | 61.2% | 
22 | C=C(C)[C@@H]1CC[C@]2(C)[C@H](CC=C3[C@@H]4C[C@](C)(C(=O)N5CCN(C)CC5)CC[C@]4(C)CC[C@]32C)[C@@]1(C)CCC#N | 76.4% | 85.6% | 75.2% | 66.1% |  | 80.4% | 63% | 97% | 34.1% | 
23 | O=C(NNC(=S)Nc1ccccc1)c1ccc(Nc2ncnc3c2cnn3-c2cccc(Br)c2)cc1 | 105% | 105% | 96.1% | 82.3% | 106% |  | 93.4% | 102% | 108% | 104%
24 | COc1ccc2nc(NC(=O)/C(=C/c3cc(OC)c(OC)c(OC)c3)c3ccc(OC)c(OC)c3)sc2c1 | 95.6% | 77.8% | 99.9% | 67.4% |  | 94.9% | 75.9% | 95.7% | 98.6% | 83.7%
25 | O=C(CCCCCCc1nc2ccc(Br)cc2[nH]1)NO | -5.43% (active) | 28.6% | 1.73% (active) | -17.9% (active) | -13.9% (active) |  | -41.5% (active) | 9.4% (active) | 9.8% (active) | 7.38% (active)
26 | NC(N)=N/N=C\c1cccc(OCc2ccccc2)c1 | 61.4% | 80.7% | 86.6% | 63.9% | 78.6% | 87.4% |  |  | 82.2% | 80.1%
27 | CCN(C(=O)Nc1cccc2ccccc12)c1ccccc1 | 108% | 95.9% | 103% | 73% | 108% |  | 99.9% | 90.2% | 109% | 72.6%
28 | C#CC[C@@H]1C[C@]2(C)[C@H]3CC[C@@H]4[C@H]5C(C(=C)C)CC[C@]5(C(=O)NCCCCN)CC[C@@]4(C)[C@]3(C)CC[C@H]2C(C)(C)[C@H]1OC(C)=O (stereo partly drawn) | 61% | 90.1% | -82.9% (active) | -97.1% (active) | -92.9% (active) |  | -98.8% (active) | 108% | -11% (active) | -21.3% (active)
29 | O=C(Nc1ccccc1Cl)Oc1ccc2ccccc2c1 | 97.3% | 98.9% | 99.3% | 68.7% |  | 98.3% | 97.8% | 100% | 114% | 78.2%
